JMJD2A Tudor = qHTS Assay for Inhibitors of JMJD2A-Tudor Domain; AlphaScreen JMJD2A-Tudor / H3K4me3 peptide binding; Potency, µM (series often up to 114 µM), without a hit: at the highest dose activity change, negative = inhibition, usual class: inhibitors; hit rate 4.4% among 390,000; AID 504339, 2011; further: potency means the concentration at half of the fitted maximal effect; on the % scale 0 is the no-effect control and ±100 the full control effect; nearly all actives have a fitted effect of over 50% in size
CtBP-E1A inh = qHTS Assay for Inhibitors of the CtBP/E1A Interaction. CtBP / adenovirus E1A interaction (AlphaScreen). AlphaScreen GST-E1A/His-CtBP binding, 1536-well; hits give low values. activity change, % (concentration not given with the values). hit rate 0.49% among 340,000; in the data active means activity change below about -65%; inconclusive means mostly about -30% to -63%; further: on the % scale 0 is the no-effect control and ±100 the full control effect
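GST-E1A and His-tagged CtBP (125 nM each as 5X stock) were preincubated with pin-transferred compound for 2 h at 37 °C in the dark, then glutathione donor and nickel acceptor beads were added for 1 h before AlphaScreen reading.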
Six1-Eya2 inh = qHTS Assay for Inhibitors of the Six1/Eya2 Interaction | activity change, % (concentration not given with the values) | Homeobox protein SIX1 (Homo sapiens) + Protein phosphatase EYA2 (Homo sapiens), … | hit rate 0.56% among 360,000 | AlphaScreen GST-Six1/His-Eya2 binding, biochemical; hits give low values | AID 651725, 2012; in the data active means activity change below about -65%; inconclusive means mostly about -30% to -63%; further: on the % scale 0 is the no-effect control and ±100 the full control effect
Target sequence (O00167 whole entry, looked up): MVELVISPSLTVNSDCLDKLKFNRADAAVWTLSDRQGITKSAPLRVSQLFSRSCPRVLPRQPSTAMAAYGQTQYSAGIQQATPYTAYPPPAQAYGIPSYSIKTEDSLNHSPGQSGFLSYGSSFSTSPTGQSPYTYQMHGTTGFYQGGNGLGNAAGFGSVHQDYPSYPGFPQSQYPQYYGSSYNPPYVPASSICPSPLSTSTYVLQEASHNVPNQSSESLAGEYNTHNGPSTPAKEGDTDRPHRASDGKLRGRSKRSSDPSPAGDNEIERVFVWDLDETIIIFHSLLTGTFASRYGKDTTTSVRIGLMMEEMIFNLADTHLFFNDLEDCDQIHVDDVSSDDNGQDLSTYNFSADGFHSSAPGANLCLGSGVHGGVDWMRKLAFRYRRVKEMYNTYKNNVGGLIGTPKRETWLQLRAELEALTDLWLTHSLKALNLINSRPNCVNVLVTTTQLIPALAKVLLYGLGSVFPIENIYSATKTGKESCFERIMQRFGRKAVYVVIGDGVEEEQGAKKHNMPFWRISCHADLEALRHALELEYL
Target sequence (Q15475 whole entry, looked up): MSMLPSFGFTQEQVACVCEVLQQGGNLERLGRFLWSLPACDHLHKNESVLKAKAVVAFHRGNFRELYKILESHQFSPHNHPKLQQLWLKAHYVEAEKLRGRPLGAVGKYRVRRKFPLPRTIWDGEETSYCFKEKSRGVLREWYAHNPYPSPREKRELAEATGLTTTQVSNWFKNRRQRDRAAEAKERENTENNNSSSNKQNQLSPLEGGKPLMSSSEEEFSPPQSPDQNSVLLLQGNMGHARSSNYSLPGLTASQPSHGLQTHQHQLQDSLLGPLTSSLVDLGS
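Compounds are tested against tagged Six1 and Eya2 proteins bridged by glutathione donor and nickel acceptor beads; after a one-hour incubation at 37 °C without light, AlphaScreen emission is recorded.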
BAZ2B inh = qHTS Assay for Inhibitors of BAZ2B | AlphaScreen BAZ2B-H3K14Ac peptide displacement | Bromodomain adjacent to zinc finger domain protein 2B (Homo sapiens), Q9UIF8 | AID 504333, 2011 | hit rate 4.4% among 360,000 | Potency, µM (highest dose often 114 µM), without a hit: at the top dose activity change, negative = inhibition, hits mostly inhibitors; further: potency means the concentration at half of the fitted maximal effect; on the % scale 0 is the no-effect control and ±100 the full control effect; nearly all actives have a fitted effect of over 60% in size
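Multi-concentration screen (max 110 uM) measuring displacement of acetylated histone H3 peptide from BAZ2B by AlphaScreen, using 50 nM protein, 50 nM peptide and 10 ug/mL streptavidin donor plus Ni-chelate acceptor beads.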
HP1b binding inh = HTS for Inhibitors of HP1-beta Chromodomain Interactions with Methylated Histone Tails. Chromobox protein homolog 1 (Homo sapiens), P83916. AlphaScreen HP1-beta / biotin-H3K9me3 peptide binding. Potency, µM (titrated, usually from 114 µM), without a hit: at the highest dose activity change, negative = inhibition, actives largely listed as inhibitors. hit rate 0.56% among 390,000. AID 540317, 2011; further: potency means the concentration at half of the fitted maximal effect; nearly all actives have a fitted effect of over 70% in size
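AlphaScreen: HP1-beta (50 nM) preformed 30 min with biotin-H3(1-18)K9me3 peptide (50 nM) in PBS pH 7.4, 0.01% Tween-20. Compound added for 30 min at RT, then streptavidin donor/nickel chelate acceptor beads (10 ug/mL) for 30 min.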
G9a block = qHTS Assay for Inhibitors of Histone Lysine Methyltransferase G9a. G9a H3K9 monomethylation, AlphaScreen, 2 h. Potency, µM (titrated, usually from 102 µM), for inactives: top-dose activity, negative = inhibition, usual class: inhibitors. hit rate 8.8% among 350,000. AID 504332, 2011; further: potency means the concentration at half of the fitted maximal effect; on the % scale 0 is the no-effect control and ±100 the full control effect; nearly all actives have a fitted effect of over 75% in size
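Signal arises when biotinylated H3K9 peptide, once monomethylated, bridges streptavidin donor and antibody-captured acceptor beads. Enzyme at 20 nM was preincubated 15 min with test compounds; peptide 500 nM and SAM 20 uM then reacted for 2 h.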
* hit, by the source's call; ? = inconclusive; . = not tested or not shown; [ ] = dose if it differs, or a comment. Hits are enriched below; roughly 10% of the tested compounds scored in any of these assays. Unless noted, the call rests on the fitted dose curve; in most records, active means well fitted inhibition curve with a large enough effect; inconclusive means small, poorly fitted or top-dose-only effect; inactive means no such curve, though single readings can be large or run the other way.

SMILES | JMJD2A Tudor | CtBP-E1A inh | Six1-Eya2 inh | BAZ2B inh | HP1b binding inh | G9a block
O=C(CSc1ccc(Cl)cc1)N1CCN(c2ncc(C(F)(F)F)cc2Cl)CC1 | 16.4% | 0.2 | 18.0 | 25.7% | 83.1% | 8.7%[59 µM]
CCOC(=O)C1CCN(S(=O)(=O)c2ccc3c4c(cccc24)C(=O)N3CC)CC1 | 71.0% | -10.4 | -29.0 | . | 152.8% | .
O=C1C2C3C=CC(CC3)C2C(=O)N1c1nccs1 (centres undefined) | 50.1µM* | -15.4 | ? | 44.7µM* | -40.5% | -18.5%[59 µM]
Cc1cc(=O)n2[nH]c(CCC(=O)O)nc2n1 | -10.7% | 2.7 | 2.2 | -2.6% | 0.8% | -35.8%
CC1=C(c2ccc(Cl)cc2)S(=O)(=O)NC1=NCCCN1CCN(c2cc(C)ccc2C)CC1 | 15.8µM* | . | . | -21.3% | 24.6% | ?
CC[C@]1(C(=O)OC)[C@H]2C(=O)N(C)C(=O)[C@H]2[C@H]2CN=C(SCc3ccc(OC)cc3)N21 | 89.1µM* | -18.7 | -12.6 | . | 13.9% | .
CC(Sc1nc(N)c2c3c(sc2n1)CSC(C)(C)C3)C(=O)Nc1ccccc1 (centres undefined) | 11.2µM* | -16.7 | -14.7 | -7.4% | ? | -19.7%
CN(C)C1C(=O)C(C(N)=O)=C(O)[C@@]2(O)C(=O)C3=C(O)c4c(O)ccc(Cl)c4C(O)[C@H]3C[C@@H]12 (some centres undefined) | . | . | . | . | . | -28.2%[2.33 µM]
Cn1c(CNC(=O)c2ccccc2)nnc1SCC(=O)Nc1nccs1 | 11.2µM* | 14.9 | -6.8 | -12.0% | -11.7% | -0.5%
CC1(C)Cc2c(c(-c3ccco3)nc3sc4c(NCC5CCCO5)ncnc4c23)CO1 (centres undefined) | ? | 9.5 | 1.2 | 5.3% | 4.4% | -19.1%[59 µM]
Cc1ccc2c(c1)N(C(=O)N1CCC(C(=O)NCc3ccccc3F)CC1)CC(C)O2 (centres undefined) | ? | . | . | -22.5% | 39.5% | -26.5%[59 µM]
CCCNC(=O)N(C)C[C@H]1Oc2ncc(Br)cc2C(=O)N([C@H](C)CO)C[C@H]1C | . | -13.2 | 3.6 | . | . | .
CCCC(C)C(=O)Nc1ccc(S(=O)(=O)N2CCCC2)cc1 (centres undefined) | 0.7% | 8.9 | 3.7 | 10.4% | 21.5% | 70.8µM*
CCOC(=O)C1CCCN(C(=O)c2c(C)nn(-c3ccc(F)cc3)c2-n2cccc2)C1 (centres undefined) | -4.5% | . | . | -29.1% | 41.2% | 6.9%[59 µM]
CCCCn1c(N)c(N(CCOC)C(=O)c2cc(-c3ccco3)nc3ccccc23)c(=O)[nH]c1=O | 39.8µM* | -0.6 | -4.9 | 50.1µM* | -37.8% | 39.8µM*
COc1ccc(/C=C/C(=O)O)cc1S(=O)(=O)N1CCCCC1 | -3.6% | . | -2.1 | -30.1% | 46.4% | .
Cc1[nH][nH]c(=O)c1C(c1ccc(-c2cccc(C(=O)O)c2)o1)c1c(C)[nH][nH]c1=O | 56.2µM* | -15.4 | -5.0 | 79.4µM* | ? | 17.8µM*
COCCN1Cc2cccc(C(=O)NCC3CCN(CC(C)C)C3)c2C1=O (centres undefined) | -4.2% | 10.1 | -5.0 | 13.5% | 42.8% | ?
CN(C)c1ccc(CNC(=O)CC[C@H]2O[C@@H](n3cnc4c(NC(=O)c5ccccc5)ncnc43)[C@H](O)[C@@H]2O)cc1 | . | -14.1 | -16.4 | . | . | .
C[C@H](CO)N1C[C@H](C)[C@@H](CN(C)C(=O)Nc2ccc(F)cc2)Oc2ncc(-c3ccc(F)cc3)cc2C1=O | . | -8.3 | -2.2 | . | . | .
CCN(CC)S(=O)(=O)c1cccc(NC(=O)c2ccc(-n3nc(C)cc3C)cc2)c1 | -23.8% | -70.3* | -5.8 | -26.4% | -17.2% | -14.1%
COc1cc(C(=O)Nc2c(C(=O)Nc3ccccc3F)oc3ccccc23)cc(OC)c1OC | -13.6% | . | . | -1.2% | 32.4% | 14.2%[59 µM]
Cc1ccc(N2CCN(C(=O)c3c(C)oc4nc(C)nc(N5CCCC5)c34)CC2)c(C)c1 | -13.9% | . | . | 1.7%[57.1 µM] | 27.8% | -28.2%[59 µM]
Cc1ccccc1NC(=O)c1c(NC(=O)C(C)Oc2cccc(Cl)c2)sc2c1CCCC2 (centres undefined) | -12.1% | . | . | -8.6% | -16.2% | ?
O=C(O)CSc1cc(NS(=O)(=O)c2ccc(Br)cc2)c2ccccc2c1O | 20µM* | . | -29.4 | 35.5µM* | 14.1µM* | 1.78µM*
SMILES | JMJD2A Tudor | CtBP-E1A inh | Six1-Eya2 inh | BAZ2B inh | HP1b binding inh | G9a block
COc1ccc(CNc2ncnc3cc(Cl)ccc23)cc1OC | 0.0%[57.1 µM] | 9.8 | 0.0 | 0.8% | 41.1% | 8.8%
O=C(NC(=S)Nc1ccc(N2CCOCC2)c(Cl)c1)c1sc2ccccc2c1Cl | -11.0% | 3.5 | -8.5 | -35.3% | 5.0% | 1.26µM*
COc1ccc(/C=N/Nc2ccc([N+](=O)[O-])cc2)cc1Cn1cc([N+](=O)[O-])cn1 | -21.2%[11.4 µM] | -1.8 | 1.9 | -30.9% | 41.7% | ?
CCOC(=O)CCCc1sc(N)nc1-c1[nH]c(=O)[nH]c1C | 2.24µM* | -22.3 | ? | 6.31µM* | ? | 4.47µM*
CC(=O)C1=C(C)NC(C)=C(C(C)=O)C1c1ccccc1 | 5.2% | -1.1 | 0.3 | -21.5% | 30.2% | 17.0%
CC(=O)c1ccc(NC(=S)NCCc2ccc(S(N)(=O)=O)cc2)cc1 | -0.7% | -23.2 | -10.0 | -15.7% | 41.3% | -23.9%
Cc1ccc(CN2C(=O)CSC(C)C2=O)cc1 (centres undefined) | -5.3% | 8.3 | 16.8 | 16.6% | 73.5% | 18.5%[2.33 µM]
O=[N+]([O-])c1cccc(CN2CCN(c3cccc4[nH]ccc34)CC2)c1 | 56.2µM* | -12.5 | -28.6 | ? | -29.0% | 31.6µM*
Cc1ccc(-c2nc(Nc3ccc(O)cc3)c3ccccc3n2)cc1 | ? | -9.0 | -13.9 | -27.5% | -2.4% | 3.2%
O=C1NC(Cc2ccccc2)c2nc3cc(Cl)ccc3c(=O)n2-c2ncccc21 (centres undefined) | . | -19.4 | -0.5 | . | . | .
COc1ccc(C2=NOC(Cn3nc(C(=O)NCc4cccc(Br)c4)cc3-c3ccccc3)C2)cc1 (centres undefined) | -12.7% | . | -5.6 | . | 42.5% | .
COc1ccc(C2C=C(c3ccc(Br)cc3)Nc3nc(N4C(=O)CCC4=O)nn32)cc1 (centres undefined) | ? | -3.4 | -9.9 | ? | 20.0% | 35.5µM*
O=S(=O)(c1ccc(Cl)cc1)N1CCN(Cc2ccc(O)c3ncccc23)CC1 | 56.2µM* | 1.5 | -92.3* | 31.6µM* | 26.3% | -37.5%
CCN(Cc1ccccc1)C(=O)CSc1ncn[nH]1 | -21.2% | 13.0 | 10.5 | -5.1% | -3.2% | 44.7µM*
CCOc1cc(/C=C2\CCCC(C(=O)C(F)(F)F)=C2O)ccc1O | -32.9% | 0.0 | 0.0 | -33.2% | 14.9% | 20µM*
CN1CCc2c(n(CC(O)CNCc3ccccc3)c3ccccc23)C1=O (centres undefined) | -9.7% | . | -0.7 | -25.9% | 34.5% | 50.1µM*

Compound activity (PubChem)
